# “And” between values parts separate entries of the source, which are not always exact repeats. Identical values can stand only once. Records with an inconclusive call do not appear. Where a structure was tested more than once in an assay, its records may differ in their call. Values without a mark were called inactive. The source made the active and inactive calls. Calls come from the whole dose curve; as a rule, active = well fitted inhibition curve with a large enough effect; inconclusive = small, poorly fitted or top-dose-only effect; inactive = flat fitted curve, though single readings scatter.
# System: CRL-7250
# Experiment: Cytotoxic Profiling of Annotated Libraries Using Quantitative High-Throughput Screening (AID 1296008); note: nearly all actives have a fitted effect of over 60% in size
# Conditions: Five cell lines viability, CellTiter-Glo ATP luminescence, 48-72 h; max response: stronger effect = lower value
# In short: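 Cytotoxicity was measured as CellTiter-Glo ATP luminescence, read after 10 min at room temperature. Compound treatment of the cells lasted 48 or 72 hr at 37 degrees Celsius in a qHTS format.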
# % is set by controls: 0 for no effect and ±100 for the full control effect; potency is the fitted concentration of half-maximal effect.
SMILES,Potency,max response
CC[C@@H]1C(=O)N(C)c2cnc(Nc3ccc(C(=O)NC4CCN(C)CC4)cc3OC)nc2N1C1CCCC1,2.64 µM (active),–
Cc1nc2ccc(CN(C)c3ccc(C(=O)N[C@@H](CCC(=O)O)C(=O)O)s3)cc2c(=O)[nH]1,–,-19.7%
COc1ccc(CC2c3cc(OC)c(OC)cc3CC[N+]2(C)CCC(=O)OCCCCCOC(=O)CC[N+]2(C)CCc3cc(OC)c(OC)cc3C2Cc2ccc(OC)c(OC)c2)cc1OC (configuration not stated),–,-0.557%
Cc1ccc(S(=O)(=O)Nc2cc(Cl)ccc2C(=O)Nc2nc(-c3ccccc3)cs2)cc1,–,3.55%
O=C(O)c1ccc2c(c1)nc(Nc1cccc(Cl)c1)c1ccncc12,14.6 µM (active),–
O=C(C=Cc1cccnc1)NCCCCC1CCN(C(=O)c2ccccc2)CC1,0.0743 µM (active),–
COc1ccc(-c2cc3c(C)nc(N)nc3n(C3CCC(OCCO)CC3)c2=O)cn1 (configuration not stated),23.5 nM (active) and 231 nM (active),–
CNC(=O)c1nn(C)c2c1C(C)(C)Cc1cnc(Nc3ccc(N4CCN(C)CC4)cc3)nc1-2,46.9 nM (active) and 580 nM (active),–
Cc1ccc2nc(NC(=O)CSc3nc4c(c(=O)n3-c3ccccc3)SCC4)sc2c1,13.2 µM (active),3.83%
COc1cc(C)c(Sc2cnc(NC(=O)c3ccc(CNC(C)C(C)C)cc3)s2)cc1C(=O)N1CCN(C(C)=O)CC1 (configuration not stated),23.5 µM (active),–
Cc1cc(Nc2nc(N[C@@H](C)c3ccc(F)cc3)c(C#N)cc2F)n[nH]1,16.6 µM (active) and 7.31 µM (active),–

# From PubChem BioAssay (NCATS)
